ELG1 repair inh – inhibitors of ELG1-dependent DNA repair in HEK293T cells; HEK293T ELG1-luciferase reporter, luminescence, 16 h; DNA damage induced by 5-fluorouridine; Potency, µM (doses to about 46.1 µM), for the others: top-dose activity change, negative = inhibition, most hits filed as inhibitors; 330,000 compounds, 2.3% hits; AID 504467; note: % is set by controls: 0 for no effect and ±100 for the full control effect; nearly all actives have a fitted effect of over 55% in size
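Step one: seed 2,000 cells per well. Step two: pin-transfer compound or DMSO alongside 5-fluorouridine. Step three: incubate 16 hr, 37 °C, 5% CO2. Step four: add ONE-Glo, wait 30 min, read luminescence.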
KB-V1 MDR tox – kills drug-selected multidrug resistant KB-V1 cells | KB-V1 MDR cells viability, CellTiter-Glo, 72 h | Potency, µM (top dose mostly 46.1 µM), most hits filed as cytotoxic | 400,000 compounds, 3.4% hits | AID 1347076; note: % is set by controls: 0 for no effect and ±100 for the full control effect; nearly all actives have a fitted effect of over 60% in size
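Compound-treated KB-V1 multidrug-resistant cells, 72 h, 37 degrees C; viability by CellTiter-Glo. Fitted qHTS curves give the values.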
SW480 rerep – induces DNA re-replication in SW480 colon adenocarcinoma cells | SW480 DNA re-replication, Hoechst DNA content imaging, 48 h | Potency, µM (top dose mostly 46.1 µM), for inactives: at the highest dose re-replication activation, usual class: activators | 340,000 compounds, 1.8% hits | AID 624297; note: % of control where 0% means no effect; nearly all actives have a fitted effect of over 55% in size
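Image-based DNA-content assay: after two days of treatment, nuclei were labelled with the DNA dye Hoechst and imaged, and hits were compounds raising the count of nuclei showing high fluorescence intensity.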
MCF10A rerep – DNA re-replication induction in MCF 10a cells; MCF 10A DNA re-replication, Hoechst nuclear intensity, 48 h; AID 624296; 350,000 compounds, 2.9% hits; Potency, µM (top dose mostly 46.1 µM), for inactives: at the top dose activity, positive = re-replication, most hits filed as activators; note: % of control where 0% means no effect; nearly all actives have a fitted effect of over 50% in size
KB-3-1 cytotox – KB-3-1 parental cell cytotoxicity | KB-3-1 viability, CellTiter-Glo ATP luminescence, 72 h | Potency, µM (highest dose often 46.1 µM), usual class: cytotoxic | 400,000 compounds, 1.4% hits | AID 1347075; note: % is set by controls: 0 for no effect and ±100 for the full control effect; nearly all actives have a fitted effect of over 60% in size
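Using CellTiter-Glo luminescence, growth of non-resistant KB-3-1 adenocarcinoma cells is assessed 72 h after pin-tool compound addition at 37 °C. Normalized responses across the concentration series yield fitted curves.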
* = called active by the depositor. An excerpt weighted towards active compounds, which were near 8.1% of everything screened. Calls come from the whole dose curve; as a rule, active = well fitted curve in the direction sought with a large enough effect; inconclusive = small, poorly fitted or top-dose-only effect, or another doubt; inactive = no such curve, though single readings can be large; an effect the other way counts as inactive or inconclusive. Potency is the fitted concentration of half-maximal effect.

How did CC(=O)N1Cc2cc(C(=O)NCC(F)(F)F)nc(-c3cccc(-c4cccnc4)c3)c2[C@H]1CCO do in these assays?
KB-V1 MDR tox: inactive; KB-3-1 cytotox: inactive

Results for Cc1c(C(=O)Nc2ccc3oc(-c4cccnc4)nc3c2)oc2ccccc12 ?
ELG1 repair inh: inconclusive; KB-V1 MDR tox: inconclusive; SW480 rerep: 21µM*; MCF10A rerep: inconclusive; KB-3-1 cytotox: inactive

Results for C=CCNc1cc(C(F)(F)F)nc(-c2ccccn2)n1 ?
ELG1 repair inh: 20%; KB-V1 MDR tox: inactive; SW480 rerep: -2%; MCF10A rerep: 3%; KB-3-1 cytotox: inactive

How did O=[N+]([O-])c1ccc(NN=Cc2ccccc2)nc1 do in these assays?
KB-V1 MDR tox: inactive; SW480 rerep: inconclusive; MCF10A rerep: -1%; KB-3-1 cytotox: inactive

What do the screens show for `FC(F)(F)c1cc(Cl)c2nc(-c3ccc(Cl)cc3)c(Cc3ccsc3)n2c1`?
KB-V1 MDR tox: inactive; KB-3-1 cytotox: 12µM*

What do the screens show for `Cc1cccc2c1-c1sc(C(=O)NCc3ccc(Cl)cc3)cc1CO2`?
KB-V1 MDR tox: inactive; KB-3-1 cytotox: inactive

How did COc1cccc(-n2nnnc2SCC(=O)N2CCCc3ccccc32)c1 do in these assays?
ELG1 repair inh: 2%; KB-V1 MDR tox: inactive; SW480 rerep: 12µM*; MCF10A rerep: inconclusive; KB-3-1 cytotox: inactive

What do the screens show for `Cc1cccc(C)c1NC(=O)CN1CCN(C(=O)CNC(=O)c2ccc(N3CCCC3=O)cc2)CC1`?
ELG1 repair inh: 5%; KB-V1 MDR tox: inactive; SW480 rerep: -14%; MCF10A rerep: inconclusive; KB-3-1 cytotox: inactive

Results for CC1(Cc2cccc(F)c2)C(=O)Nc2ccc(S(=O)(=O)NC3CCCCC3)cc21 (stereo not given) ?
KB-V1 MDR tox: inactive; KB-3-1 cytotox: inactive

What do the screens show for `CC(C)Cn1nc(C(=O)Nc2cccc(S(=O)(=O)N3CCCC3)c2)c2ccccc2c1=O`?
ELG1 repair inh: 21µM*; KB-V1 MDR tox: 4.6µM*; SW480 rerep: 7%; MCF10A rerep: 17%; KB-3-1 cytotox: inactive

Results for COc1ccc(CCNC(=O)CN(c2ccc(C)cc2)S(=O)(=O)c2c(C)noc2C)cc1OC ?
ELG1 repair inh: -9%; KB-V1 MDR tox: inactive; SW480 rerep: -2%; MCF10A rerep: -5%; KB-3-1 cytotox: inactive

What do the screens show for `CC1(Cc2ccc(Cl)c(Cl)c2)C(=O)Nc2ccc(S(=O)(=O)NC3CCCCC3)cc21` (stereo not given)?
KB-V1 MDR tox: 18µM*; KB-3-1 cytotox: inconclusive

Results for O=C(/C=C\c1ccco1)Nc1nc(-c2ccccc2)cs1 ?
ELG1 repair inh: inconclusive; KB-V1 MDR tox: inconclusive; SW480 rerep: -14%; MCF10A rerep: inconclusive; KB-3-1 cytotox: inactive

Results for O=c1c2ccccc2nc(-c2ccccc2)n1Cc1ccc(Cl)cc1 ?
ELG1 repair inh: 1%; KB-V1 MDR tox: inactive; SW480 rerep: 10%; MCF10A rerep: 18µM*; KB-3-1 cytotox: inactive

How did O=C(CC1CCCC1)Nc1cc(C(F)(F)F)ccc1-n1cncn1 do in these assays?
ELG1 repair inh: -7%; KB-V1 MDR tox: inactive; SW480 rerep: 4%; MCF10A rerep: 6%; KB-3-1 cytotox: inactive

What do the screens show for `Cc1ccc(NC(=S)NC(=O)c2ccc(-c3ccc(Cl)cc3)o2)c(O)c1`?
ELG1 repair inh: inconclusive; KB-V1 MDR tox: inconclusive; SW480 rerep: 7%; MCF10A rerep: inconclusive; KB-3-1 cytotox: inconclusive

What do the screens show for `CCCCCCC(=O)N/N=C(\C)Cc1ccccc1`?
ELG1 repair inh: 6%; KB-V1 MDR tox: inactive; SW480 rerep: -1%; MCF10A rerep: 9%; KB-3-1 cytotox: inactive

How did Cc1cc(C)c2c(N)c(C(=O)Nc3ccc(F)cc3)sc2n1 do in these assays?
ELG1 repair inh: inconclusive; KB-V1 MDR tox: inactive; SW480 rerep: 17%; MCF10A rerep: 21µM*; KB-3-1 cytotox: inconclusive

Results for O=C(CSc1nc2ccccc2c(=O)[nH]1)c1ccc(O)c(O)c1 ?
ELG1 repair inh: 2%; KB-V1 MDR tox: 18µM*; SW480 rerep: 2%; MCF10A rerep: 22%; KB-3-1 cytotox: inconclusive

Results for CCOc1cc(C2NN=C(c3ccc(C)cc3)S2)ccc1O (stereo not given) ?
ELG1 repair inh: inconclusive; KB-V1 MDR tox: inconclusive; SW480 rerep: -7%; MCF10A rerep: 18µM*; KB-3-1 cytotox: inactive

What do the screens show for `CCCc1nc2nc(C)c(NS(=O)(=O)c3ccc(C)c(C)c3)c(=O)n2[nH]1`?
KB-V1 MDR tox: inactive; KB-3-1 cytotox: inactive

What do the screens show for `NC(=O)N(N)c1nc(N2CCCC2)nc(N2CCCC2)n1`?
ELG1 repair inh: 7%; KB-V1 MDR tox: inactive; SW480 rerep: 3%; MCF10A rerep: -8%; KB-3-1 cytotox: inactive

How did CC(C)N1CCC1(C)C(=O)Nc1nc2ccccc2[nH]1 (stereo not given) do in these assays?
KB-V1 MDR tox: inactive; KB-3-1 cytotox: inactive

What do the screens show for `CCN(CC)c1ccc2c(C)cc(=O)oc2c1`?
ELG1 repair inh: 29%; KB-V1 MDR tox: inconclusive; SW480 rerep: inconclusive; MCF10A rerep: 26µM*; KB-3-1 cytotox: inactive

How did CC(C)(C)C(=O)NC(=S)Nc1ccc(Cc2ccncc2)cc1 do in these assays?
ELG1 repair inh: inconclusive; KB-V1 MDR tox: inactive; SW480 rerep: -8%; MCF10A rerep: 11%; KB-3-1 cytotox: inactive

What do the screens show for `CCOC(=O)c1c(C)oc2c1c(C(c1ccccc1)N1CCOCC1)c(O)c1ccccc12` (stereo not given)?
ELG1 repair inh: inconclusive; KB-V1 MDR tox: 18µM*; SW480 rerep: inconclusive; MCF10A rerep: 4.1µM*; KB-3-1 cytotox: inactive

How did C/C(=N/NC(=O)C1CCCN1C(=O)c1ccc([N+](=O)[O-])cc1)c1ccc(Br)cc1 (stereo not given) do in these assays?
ELG1 repair inh: -5%; KB-V1 MDR tox: inactive; SW480 rerep: 2%; MCF10A rerep: 2%; KB-3-1 cytotox: inactive

What do the screens show for `CC1=C(C(=O)Nc2cccc(F)c2)C(c2ccsc2)C2=C(CC(C)(C)CC2=O)N1` (stereo not given)?
ELG1 repair inh: inconclusive; KB-V1 MDR tox: 15µM*; MCF10A rerep: 5.8µM*; KB-3-1 cytotox: 2.9µM*

How did CN(CC(=O)NCCc1ccccc1)S(=O)(=O)c1cccc2nsnc12 do in these assays?
ELG1 repair inh: -17%; KB-V1 MDR tox: 9.2µM*; SW480 rerep: inconclusive; MCF10A rerep: -18%; KB-3-1 cytotox: inactive

Results for Nc1nc(CSC(=S)N2CCOCC2)nc(Nc2ccc(F)cc2)n1 ?
ELG1 repair inh: inconclusive; KB-V1 MDR tox: 16µM*; SW480 rerep: -37%; MCF10A rerep: 1%; KB-3-1 cytotox: inactive

Bioassay records: PubChem, National Center for Advancing Translational Sciences (NCATS)
